Laboratory results reported in PubChem BioAssay (NCATS).
Results filed as inconclusive are left out. Active and inactive are the calls of the source. Calls come from the whole dose curve; as a rule, active = well fitted curve in the direction sought with a large enough effect; inconclusive = small, poorly fitted or top-dose-only effect, or another doubt; inactive = no such curve, though single readings can be large; an effect the other way counts as inactive or inconclusive.

Tests used:
[1] = BET inhibitor-based combinations targeting novel dependencies in MECOM-rearranged (r) AML: SET-2 cell line (AID 2202231); conditions: SET-2 AML cells viability, CellTiter-Glo luminescence, 48 h; viability: hits give low values, concentration not given here; note: nearly all actives have a fitted effect of over 35% in size;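 for viability: plate controls were DMSO treated cells for no effect and wells without cells for full effect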
In short: (§1)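 Here, 11-point titrations of each agent were applied to 500 seeded cells and incubated 48 hr; CellTiter-Glo signal, scaled against DMSO and empty wells, was integrated as AUC, then Z-scored within the individual line.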

[2] = BET inhibitor-based combinations targeting novel dependencies in MECOM-rearranged (r) AML: OCI-AML3 cell line (AID 2202232); conditions: Potency: OCI-AML3 viability; note: nearly all actives have a fitted effect of over 35% in size
In short: as §1

[3] = BET inhibitor-based combinations targeting novel dependencies in MECOM-rearranged (r) AML: MV-4-11 cell line (AID 2202233); note: nearly all actives have a fitted effect of over 45% in size
In short: (§2)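 Normalized to DMSO and empty-well controls, the luminescence data from CellTiter-Glo after 48 hr drug exposure were fitted across 11 concentrations. Reported metrics are area under the dose-response curve and its Z-transformed form.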

[4] = BET inhibitor-based combinations targeting novel dependencies in MECOM-rearranged (r) AML: HNT-34 cell line (AID 2202234); note: nearly all actives have a fitted effect of over 35% in size
In short: as §2

[5] = BET inhibitor-based combinations targeting novel dependencies in MECOM-rearranged (r) AML: UCSD-AML1 cell line (AID 2202235); note: nearly all actives have a fitted effect of over 40% in size
In short: as §2

[6] = BET inhibitor-based combinations targeting novel dependencies in MECOM-rearranged (r) AML: AML-191 cell line (AID 2202236; note: nearly all actives have a fitted effect of over 35% in size)
In short: as §1

[7] = BET inhibitor-based combinations targeting novel dependencies in MECOM-rearranged (r) AML: AML-194 cell line (AID 2202237; note: nearly all actives have a fitted effect of over 40% in size)
In short: as §1
Potency is the fitted concentration of half-maximal effect.

C[C@]1(C(=O)N(CCCC(=O)O)Cc2cccc(Cl)c2)CCN1C(=O)c1csc2ccccc12
inactive: viability [1] 108% | Potency [2] | Potency [3] | Potency [4] | Potency [5] | Potency [6] | Potency [7]

CN(C)c1ccc(C(=O)NCCCCCCC(=O)NO)cc1
active: Potency [1] 934 nM | Potency [2] 833 nM | Potency [3] 590 nM | Potency [4] 1180 nM | Potency [5] 1050 nM | Potency [6] 1180 nM | Potency [7] 1320 nM

CC(C)C1CCC(C(=O)N[C@H](Cc2ccccc2)C(=O)O)CC1 (some centres undefined)
inactive: viability [1] 115% | Potency [2] | Potency [3] | Potency [4] | Potency [5] | Potency [6] | Potency [7]

COc1cc2c3c(n(CCCNCCO)c(=O)c2cc1OC)-c1cc2c(cc1C3=O)OCO2
active: Potency [1] 148 nM | Potency [2] 93.4 nM | Potency [3] 59 nM | Potency [4] 59 nM | Potency [5] 74.2 nM | Potency [6] 166 nM

CN(C)c1cc(NC(=O)CNC(C)(C)C)c(O)c2c1C[C@H]1C[C@H]3[C@H](N(C)C)C(=O)C(C(N)=O)=C(O)[C@]3(O)C(=O)C1=C2O
active: Potency [5] 4680 nM
inactive: viability [1] 74.8% | Potency [2] | Potency [3] | Potency [4] | Potency [6] | Potency [7]

CN(Cc1ccc(/C=C/C(=O)NO)cc1)CC12CC3CC(CC(C3)C1)C2
active: Potency [1] 105 nM | Potency [2] 148 nM | Potency [3] 93.4 nM | Potency [4] 148 nM | Potency [5] 132 nM | Potency [6] 148 nM

O=C(Nc1cc(Oc2cc(F)c(NC(=O)C3(C(=O)Nc4ccc(F)cc4)CC3)cc2F)ccn1)C1CC1
active: Potency [1] 11800 nM | Potency [2] 11800 nM | Potency [3] 235 nM | Potency [4] 7420 nM | Potency [5] 14800 nM | Potency [6] 16600 nM | Potency [7] 14800 nM

CC(C)(O)CS(=O)(=O)Nc1ccc2c(c1)CCN(C(=O)COc1cccnc1)C2
inactive: viability [1] 108% | Potency [7]
active: Potency [2] 23.5 nM | Potency [3] 105 nM | Potency [4] 66.1 nM | Potency [5] 332 nM | Potency [6] 66.1 nM

CCC[C@@H]1C[C@@H](C(=O)N[C@@H]([C@H]2O[C@H](SC)[C@H](O)[C@@H](O)[C@H]2O)[C@H](C)Cl)N(C)C1
inactive: viability [1] 110% | Potency [2] | Potency [3] | Potency [4] | Potency [5] | Potency [6] | Potency [7]

Nc1nc(F)nc2c1ncn2C1OC(COP(=O)(O)O)C(O)C1O (centres undefined)
active: Potency [1] 4680 nM | Potency [2] 18600 nM | Potency [3] 18600 nM | Potency [4] 16600 nM | Potency [5] 2630 nM | Potency [6] 6610 nM | Potency [7] 9340 nM

CN(C)N=Nc1nc[nH]c1C(N)=O
active: Potency [1] 16600 nM | Potency [3] 9340 nM | Potency [6] 14800 nM
inactive: Potency [2] | Potency [4] | Potency [5] | Potency [7]

Nc1ccn([C@@H]2O[C@H](CO)[C@@H](O)[C@H]2O)c(=O)n1
active: Potency [3] 16600 nM
inactive: viability [1] 117% | Potency [2] | Potency [4] | Potency [5] | Potency [6] | Potency [7]

CC1(C)CC[C@]2(C(=O)O)CC[C@]3(C)C(=CC[C@@H]4[C@@]5(C)C[C@@H](O)[C@H](O)C(C)(C)[C@@H]5CC[C@]43C)[C@@H]2C1
inactive: viability [1] 102% | Potency [2] | Potency [3] | Potency [4] | Potency [5] | Potency [6] | Potency [7]

CCO[C@@H]1OC(=O)C[C@@H]1NC(=O)[C@@H]1CCCN2C(=O)CC[C@H](NC(=O)c3nccc4ccccc34)C(=O)N12
inactive: viability [1] 125% | Potency [2] | Potency [3] | Potency [4] | Potency [5] | Potency [6] | Potency [7]

Cc1cc(-n2c(=O)ccc3cnc4[nH]ccc4c32)ccc1F
inactive: viability [1] 115% | Potency [2] | Potency [4]
active: Potency [3] 16600 nM | Potency [5] 18600 nM | Potency [6] 20900 nM

CCCCCCCCCCCCCCCCCCCCCCO
inactive: viability [1] 112% | Potency [2] | Potency [3] | Potency [4] | Potency [5] | Potency [6] | Potency [7]

COc1cc(C)[nH]c(=O)c1CN1CCc2c(Cl)cc([C@H](OC)C3COC3)c(Cl)c2C1=O
inactive: viability [1] 112% | Potency [2] | Potency [3] | Potency [4] | Potency [5] | Potency [6] | Potency [7]

N#Cc1c(N(CC(=O)O)CC(=O)O)sc(C(=O)O)c1CC(=O)O
inactive: viability [1] 117% | Potency [2] | Potency [3] | Potency [4] | Potency [5] | Potency [6] | Potency [7]

CC(=O)c1ccc2c(c1)c1cc(C(C)=O)ccc1n2CCNC(C)C
active: Potency [1] 1180 nM | Potency [2] 1050 nM | Potency [3] 525 nM | Potency [4] 1320 nM | Potency [5] 833 nM | Potency [6] 833 nM

CN1C(=O)N[C@H](Cc2c[nH]c3c(Cl)cccc23)C1=O
active: Potency [3] 37200 nM
inactive: viability [1] 113% | Potency [2] | Potency [4] | Potency [5] | Potency [6]

CC(C)c1ccc(Cn2ccc3c4c(N)nc(NC5CC5)nc4ccc32)cc1
active: Potency [1] 468 nM | Potency [2] 1480 nM | Potency [3] 2090 nM | Potency [4] 1320 nM | Potency [5] 1320 nM | Potency [6] 1320 nM | Potency [7] 1480 nM

CN(C)CCCN=c1c2ccccc2n(C)c2[nH]c(=O)n(C)c(=O)c12
active: Potency [1] 23500 nM | Potency [2] 18600 nM | Potency [3] 9340 nM | Potency [4] 23500 nM | Potency [5] 26300 nM | Potency [6] 18600 nM

O=C1NC(=O)[C@@H](c2c[nH]c3ccccc23)[C@H]1c1cn2c3c(cccc13)CCC2
active: Potency [1] 2350 nM | Potency [2] 1180 nM | Potency [3] 1320 nM | Potency [4] 934 nM | Potency [5] 1050 nM | Potency [6] 934 nM | Potency [7] 934 nM

COc1cc(OC)cc(N(CCNC(C)C)c2ccc3ncc(-c4cnn(C)c4)nc3c2)c1
active: Potency [1] 18600 nM | Potency [2] 18600 nM | Potency [3] 16600 nM | Potency [4] 2350 nM | Potency [5] 10500 nM | Potency [6] 18600 nM | Potency [7] 18600 nM

COCCn1c2c([n+](Cc3cnccn3)c1C)C(=O)c1ccccc1C2=O
active: Potency [1] 1180 nM | Potency [2] 52.5 nM | Potency [3] 66.1 nM | Potency [4] 166 nM | Potency [5] 105 nM | Potency [6] 148 nM | Potency [7] 186 nM

C/C(=N\NC(=S)N1CCC1)c1ccccn1
active: Potency [1] 59 nM | Potency [2] 37.2 nM | Potency [3] 37.2 nM | Potency [4] 37.2 nM | Potency [5] 41.7 nM | Potency [6] 37.2 nM | Potency [7] 41.7 nM

CO[C@H]1/C=C/O[C@@]2(C)Oc3c(C)c(O)c4c(O)c(c5c(nc6cc(C)ccn65)c4c3C2=O)NC(=O)/C(C)=C\C=C\[C@H](C)[C@H](O)[C@@H](C)[C@@H](O)[C@@H](C)[C@H](OC(C)=O)[C@@H]1C
inactive: viability [1] 111% | Potency [2] | Potency [3] | Potency [4] | Potency [5] | Potency [6] | Potency [7]

COc1cc(O)c2c(c1)C1OC1C[C@H](O)[C@H](O)C(=O)C=CC[C@H](C)OC2=O (some centres undefined)
active: Potency [1] 5900 nM | Potency [2] 742 nM | Potency [3] 132 nM | Potency [4] 934 nM | Potency [5] 1480 nM | Potency [6] 1320 nM | Potency [7] 1480 nM

CC[C@@H]1[C@H](F)C(=O)N[C@@H]1COc1nccc2cc(C(N)=O)c(OC)cc12
active: Potency [1] 14800 nM | Potency [2] 14800 nM | Potency [3] 8330 nM | Potency [4] 11800 nM | Potency [5] 20900 nM | Potency [6] 14800 nM | Potency [7] 20900 nM

Cc1ccc(C(=O)N(CCCN)[C@@H](c2oc3cc(Cl)ccc3c(=O)c2Cc2ccccc2)C(C)C)cc1
active: Potency [1] 166 nM | Potency [2] 26.3 nM | Potency [3] 37.2 nM | Potency [4] 13.2 nM | Potency [5] 14.8 nM | Potency [6] 46.8 nM

COc1ccc2c(c1)CC[C@@H]1[C@@H]2CC[C@]2(C)[C@@H](NCCCCCCN3C(=O)C=CC3=O)CC[C@@H]12
inactive: viability [1] 113% | Potency [2] | Potency [3] | Potency [4] | Potency [5] | Potency [6] | Potency [7]

CCC(=O)OCC(=O)C1(OC(=O)CC)C(C)CC2C3CCC4=CC(=O)C=CC4(C)C3(F)C(O)CC21C (centres undefined)
inactive: viability [1] 109% | Potency [2] | Potency [3] | Potency [4] | Potency [5] | Potency [6]

CCOc1ccc(-n2c([C@@H](C)N(Cc3cccnc3)C(=O)Cc3ccc(F)c(C(F)(F)F)c3)nc3ncccc3c2=O)cc1
active: Potency [3] 18600 nM
inactive: viability [1] 112% | Potency [2] | Potency [4] | Potency [5] | Potency [6]

CCC(=C/[C@H](C)C/C=C/C(C)=C/[C@@H](C)C(=O)[C@@H](C)[C@H](O)[C@@H](C)C/C(C)=C/C(=O)O)/C=C/[C@@H]1OC(=O)C=C[C@@H]1C
active: Potency [1] 7.4 nM | Potency [2] 4.2 nM | Potency [3] 3 nM | Potency [4] 3.7 nM | Potency [5] 3.3 nM | Potency [6] 3 nM

NC(=O)/C(=C/n1cnc(-c2cc(C(F)(F)F)cc(C(F)(F)F)c2)n1)c1cncnc1
active: Potency [1] 590 nM | Potency [2] 742 nM | Potency [3] 186 nM | Potency [4] 742 nM | Potency [5] 118 nM | Potency [6] 263 nM | Potency [7] 166 nM

COc1cc2c(Oc3ccc4[nH]c(C)cc4c3F)ccnc2cc1OCC1(N)CC1
active: Potency [1] 16600 nM | Potency [2] 7420 nM | Potency [3] 8330 nM | Potency [4] 10500 nM | Potency [5] 9340 nM | Potency [6] 7420 nM | Potency [7] 8330 nM

C[C@@H]1[C@H](O)[C@@H](C)/C=C/C=C/C=C/C=C/C=C/C=C/C=C/[C@H](O[C@@H]2O[C@H](C)[C@@H](O)[C@H](N)[C@@H]2O)C[C@@H]2O[C@](O)(C[C@@H](O)C[C@@H](O)[C@H](O)CC[C@@H](O)C[C@@H](O)CC(=O)O[C@H]1C)C[C@H](O)[C@H]2C(=O)O
active: Potency [3] 23500 nM
inactive: viability [1] 112% | Potency [2] | Potency [4] | Potency [5] | Potency [6] | Potency [7]
